The sample as a whole holds a higher share of hits than the screen did.
TSHR antagonist: Antagonists of the Thyroid Stimulating Hormone Receptor: HTS campaign | Thyrotropin receptor (Homo sapiens), P16473 | TSHR-expressing cells, TSH-stimulated cAMP HTRF, 2 h; hits give low values | activity change, negative = inhibition, % at 11.5 µM | 0.2% of 330,000 active | AID 504810, 2011;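 active means activity change below a set negative limit, meaning inhibition stronger than a set level, cut at about -70% in these data; inconclusive means activity change between two set negative limits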; further: on the % scale 0 is the no-effect control and ±100 the full control effect
Target sequence (P16473 whole entry, looked up): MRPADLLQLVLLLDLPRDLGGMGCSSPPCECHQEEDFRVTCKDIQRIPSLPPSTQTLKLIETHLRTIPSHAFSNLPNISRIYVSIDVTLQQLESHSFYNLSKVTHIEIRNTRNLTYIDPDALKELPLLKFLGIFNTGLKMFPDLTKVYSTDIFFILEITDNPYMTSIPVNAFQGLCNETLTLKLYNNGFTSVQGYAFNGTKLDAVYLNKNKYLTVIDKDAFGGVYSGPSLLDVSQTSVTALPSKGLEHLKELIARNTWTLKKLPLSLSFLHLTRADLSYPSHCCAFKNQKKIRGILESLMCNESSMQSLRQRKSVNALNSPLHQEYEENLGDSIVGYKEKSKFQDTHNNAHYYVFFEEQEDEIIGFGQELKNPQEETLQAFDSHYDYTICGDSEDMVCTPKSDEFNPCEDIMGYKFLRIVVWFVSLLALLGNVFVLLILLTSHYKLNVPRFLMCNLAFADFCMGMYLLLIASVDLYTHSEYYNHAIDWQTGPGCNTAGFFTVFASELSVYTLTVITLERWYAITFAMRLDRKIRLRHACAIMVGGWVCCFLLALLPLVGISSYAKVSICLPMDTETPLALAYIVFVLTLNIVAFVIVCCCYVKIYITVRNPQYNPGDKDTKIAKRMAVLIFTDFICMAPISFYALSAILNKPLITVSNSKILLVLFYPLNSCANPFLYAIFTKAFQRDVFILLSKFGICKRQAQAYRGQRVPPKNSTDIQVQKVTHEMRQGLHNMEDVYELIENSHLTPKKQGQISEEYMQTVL
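Competitive HTRF cAMP read-out (cryptate anti-cAMP antibody, cAMP-d2; 30 min, room temperature) in freshly harvested TSHR cells. Compounds added before TSH at EC80 (4nM final), followed by 2 hours' incubation at 37 deg C.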
PTHR1 ag: qHTS for PTHR1 Agonists: Primary Screen | Parathyroid hormone/parathyroid hormone-related peptide receptor (Homo sapiens), Q03431 | HEK293 GP2 PTHR1 cells, GloSensor cAMP luminescence, 1 h | 0.075% of 410,000 active | Potency, µM (series often up to 115 µM), for inactives: top-dose activation, most hits filed as activators; further: potency means the concentration at half of the fitted maximal effect; nearly all actives have a fitted effect of over 55% in size
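HEK-293-derived GP2 cells expressing PTHR1 and a GloSensor cAMP reporter, 3,000/well, plated overnight, given luciferin plus IBMX (each 0.5 mM as added) for 1 h at 37 °C, then compound for 1 h at 37 °C. Luminescence was read after 15 min at room temperature.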
RXFP1 antagonist: qHTS Assay for Antagonists of the Relaxin Receptor RXFP1; HEK293-RXFP1, relaxin-stimulated cAMP HTRF, 30 min; hits give low values; AID 1259400, 2018; 0.59% of 350,000 active; activity change, negative = inhibition, % at 57.5 µM;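 active means activity change of -60% or lower, but not beyond a set lower limit; inconclusive means change between -60% and -40%, or beyond the set limit; inactive means change above -40%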; further: on the % scale 0 is the no-effect control and ±100 the full control effect
HEK293 tox: qHTS of GLP-1 Receptor Inverse Agonists: Cytotox Screen; Potency, µM (titrated, usually from 38.3 µM), without a hit: at the top dose activity change, negative = inhibition, usual class: inhibitors; 0.13% of 410,000 active; HEK293 cAMP-luciferase reporter cells, luminescence, 24 h;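 further: loss of luciferase light is scored as toxicity; potency means the concentration at half of the fitted maximal effect; on the % scale 0 is the no-effect control and ±100 the full control effect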
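Quantitative HTS format, 1536 wells, 200 cells/uL seeded. Compounds: 23 nL, 24 h, 37 °C. Detection: luciferase reagent, luminescence at 12 min RT; decreased signal taken as cytotoxic.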
NPSR antagonist: qHTS Assay for Antagonists of the Neuropeptide S Receptor: cAMP Signal Transduction; CHO-NPSR cells, cAMP TR-FRET, antagonist mode; Potency, µM (titrated, usually from 38.3 µM), for inactives: at the top dose activity change, negative = inhibition, usual class: inhibitors; 1% of 220,000 active; AID 1461, 2008; further: potency means the concentration at half of the fitted maximal effect; on the % scale 0 is the no-effect control and ±100 the full control effect; nearly all actives have a fitted effect of over 50% in size
RXFP1 ag: qHTS Assay for Agonists of the Relaxin Receptor RXFP1. Relaxin receptor 1 (Homo sapiens), Q9HBX9. HEK293T-RXFP1 cAMP TR-FRET, 30 min; response scale: percent of porcine relaxin response, buffer zero. Potency, µM (top dose mostly 57.5 µM), for the others: at the highest dose activation, most hits filed as activators. 0.3% of 370,000 active. AID 2676, 2010; further: potency means the concentration at half of the fitted maximal effect; on the % scale 0 is the no-effect control and ±100 the full control effect; nearly all actives have a fitted effect of over 60% in size
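HEK293 cells stably expressing RXFP1, treated 30 min at 37C with compounds plus PDE4 inhibitor Ro 20174; cAMP measured by HTRF TR-FRET. Normalized to buffer and 29 nM porcine relaxin; EC50 by Hill fit.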
* hit, by the source's call; [ ] = remark or other dose. Unless noted, the call rests on the fitted dose curve; in most records, active means well fitted curve in the direction sought with a large enough effect; inconclusive means small, poorly fitted or top-dose-only effect, or another doubt; inactive means no such curve, though single readings can be large; an effect the other way counts as inactive or inconclusive.

Cc1nc(N2CCOCC2)c2c(C(=O)N(C)Cc3ccccc3)c(C)oc2n1 was read as PTHR1 ag -1%, RXFP1 antagonist 1, HEK293 tox 2% and RXFP1 ag -1%.
Screening CC(C)(C)OC(=O)NCCCC[C@H](NC(=O)c1nc[nH]c1C(=O)NC1CCN(C(=O)OC(C)(C)C)CC1)C(=O)OC(C)(C)C returned TSHR antagonist -13, PTHR1 ag -29%, HEK293 tox -25%, NPSR antagonist 10µM* and RXFP1 ag 0%.
For CC(=O)Nc1ccc(S(=O)(=O)Nc2c(NC3CCCCC3)c3ccccc3oc2=O)cc1 the results were TSHR antagonist -89*, PTHR1 ag inactive, RXFP1 antagonist 1, HEK293 tox 7% and RXFP1 ag 2%.
Screening CCCCC[C@]12Cc3ccccc3C(O1)c1c(cc(C)oc1=O)O2 returned RXFP1 ag 1%[11.5 µM].
`Cc1ccc(S(=O)(=O)Nc2ccccc2C=Nc2cccc(C)c2C)cc1` gave TSHR antagonist -8, PTHR1 ag inactive, RXFP1 antagonist -66*, HEK293 tox -1%[1.53 µM], NPSR antagonist -22%[46.1 µM] and RXFP1 ag -3%.
Screening Cc1ccc(S(=O)(=O)N2CCCC(C(=O)NC3CCCC3)C2)cc1Cl (stereo not drawn) returned TSHR antagonist -84*, PTHR1 ag inactive, RXFP1 antagonist 12, HEK293 tox 2% and RXFP1 ag 0%.
For CC(C)CN(CCCNC(=O)Cn1ncc2c3ccccc3n(C)c2c1=O)CC(C)C the results were PTHR1 ag -29%, RXFP1 antagonist -5, HEK293 tox -10% and RXFP1 ag 0%.
Screening CCCCn1c(N)c(N(CCC(C)C)C(=O)CSc2nc3ccccc3n2C)c(=O)[nH]c1=O returned PTHR1 ag -18%, RXFP1 antagonist -1 and HEK293 tox 19%.
Screening COc1cccc(C2C(C(=O)Nc3ccccc3)=C(C)N=c3s/c(=C/c4ccc(OCC(=O)O)cc4)c(=O)n32)c1 (stereo not drawn) returned TSHR antagonist 2, PTHR1 ag inactive, RXFP1 antagonist 16, HEK293 tox -11%, NPSR antagonist -2% and RXFP1 ag 4%.
CC(C)(C)NC(=O)COC(=O)c1ccc(S(=O)(=O)N2CCCCCC2)cc1 was read as TSHR antagonist -7, PTHR1 ag inactive, RXFP1 antagonist -10, HEK293 tox -6%, NPSR antagonist -4%[46.1 µM] and RXFP1 ag 1%.
Screening CC(=O)Nc1ccc(OCc2nnc(-c3ccc(Cl)cc3)o2)cc1 returned TSHR antagonist 1, PTHR1 ag 0%, RXFP1 antagonist 9, HEK293 tox 6%, NPSR antagonist 3% and RXFP1 ag 1%.
Cn1cc(C(=O)[C@@H]2CCc3nc[nH]c3C2)c2ccccc21 was read as RXFP1 antagonist 6.
`CCn1c(SCc2ccccc2F)nc(=O)c2c(C(=O)OC)cc(C3CC3)nc21` gave PTHR1 ag -64%, RXFP1 antagonist -102*, HEK293 tox 12% and RXFP1 ag 0%.
`COc1cc(C(=O)NCC(c2ccc(F)cc2)N2CCOCC2)ccc1OCc1ccccc1Cl` (stereo not drawn) gave TSHR antagonist -12, PTHR1 ag -12%, RXFP1 antagonist -15, HEK293 tox -6% and RXFP1 ag 0%.
Screening Cc1ccccc1OCC(=O)Nc1c(C)ccc2nsnc12 returned PTHR1 ag -58%, RXFP1 antagonist -1, HEK293 tox 11% and RXFP1 ag 14%.
CCCCCCCCn1c2c(c(=N)c3ccccc31)CCC2 was read as TSHR antagonist 15, PTHR1 ag -43%, RXFP1 antagonist -18, HEK293 tox -6%[7.66 µM], NPSR antagonist -2% and RXFP1 ag -1%.
Screening Cc1ccc(Cl)c2c1=NC(=O)C=2c1[nH]c(=S)[nH]c1O returned TSHR antagonist -17, PTHR1 ag -3%, RXFP1 antagonist -109*, HEK293 tox inconclusive, NPSR antagonist -28% and RXFP1 ag 0%.
Screening O=[N+]([O-])c1cc(C(F)(F)F)ccc1NCCc1c[nH]c2ccccc12 returned TSHR antagonist -9, PTHR1 ag -1%, RXFP1 antagonist -25, HEK293 tox 10µM*, NPSR antagonist inconclusive and RXFP1 ag -5%.
For Cc1nc2c3ccccc3nc(NNC(=O)CCC(=O)NCCC(C)C)n2n1 the results were TSHR antagonist 14, PTHR1 ag -4%, RXFP1 antagonist 0, HEK293 tox 7%, NPSR antagonist 13% and RXFP1 ag 1%.
Screening O=C(N/N=C/c1cc(Br)c(Br)o1)c1cc2ccccc2o1 returned TSHR antagonist 5, PTHR1 ag -31%, RXFP1 antagonist -63*, HEK293 tox -8% and RXFP1 ag 3%.
Screening CC(C)C(=O)N(c1cc2sc(=O)oc2c2ccccc12)S(=O)(=O)c1cccs1 returned TSHR antagonist -13, PTHR1 ag -10%[57.5 µM], RXFP1 antagonist -68*, HEK293 tox 4%, NPSR antagonist inconclusive and RXFP1 ag -2%.
CCCSc1ncc(Cl)c(C(=O)Nc2ccc(S(=O)(=O)N(C)c3ccccc3)cc2)n1 was read as PTHR1 ag -12%, RXFP1 antagonist -13, HEK293 tox 1% and RXFP1 ag 1%.
Screening CCc1ccc(OCC(=O)N(Cc2ccc(C)cc2)Cc2ccco2)cc1 returned PTHR1 ag -75%, RXFP1 antagonist -61*, HEK293 tox 8% and RXFP1 ag 0%.
For COc1ccc(C(=O)Nc2ccc(N3CCN(c4ccc(OC)cc4)CC3)c(C#N)c2)cc1 the results were TSHR antagonist -11, PTHR1 ag -2%, RXFP1 antagonist 1, HEK293 tox 4%, NPSR antagonist 3.2µM* and RXFP1 ag inconclusive.
Screening N[C@@H](CCC(=O)N[C@@H](CS)C(=O)NCC(=O)O)C(=O)O returned RXFP1 antagonist -3.

Source: PubChem
